Our source for the B-score values is PubChem BioAssay AID1918 (Vanderbilt High Throughput Screening Facility, 2009).

The whole screen tested about 130,000 compounds, of which about 2,500 (1.9%) were called active. The sample holds actives, similar compounds and a random draw of the others, so the mix is not that of the screen. Unmarked numbers belong to inactive results.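 How the source made its calls: active means signal ratio slope over the read window, or its plate-corrected B-score, at least 3 SD from the plate mean, either direction; inactive means the rest.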

The assay deals with ATP-sensitive inward rectifier potassium channel 1 (Homo sapiens) (UniProt P48048). As to the kind of experiment: ROMK potassium channel modulators, primary screen, cell-based, thallium flux, MLSMR library (AID 1918).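 Further: B-score of the F/F0 ratio slope over 7 to 12 s after thallium.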 The note with it: Tet-inducible ROMK, thallium flux fluorescence; at 10 µM; actives lie on both sides.
Chain of ATP-sensitive inward rectifier potassium channel 1 (Homo sapiens) (P48048 whole entry, looked up): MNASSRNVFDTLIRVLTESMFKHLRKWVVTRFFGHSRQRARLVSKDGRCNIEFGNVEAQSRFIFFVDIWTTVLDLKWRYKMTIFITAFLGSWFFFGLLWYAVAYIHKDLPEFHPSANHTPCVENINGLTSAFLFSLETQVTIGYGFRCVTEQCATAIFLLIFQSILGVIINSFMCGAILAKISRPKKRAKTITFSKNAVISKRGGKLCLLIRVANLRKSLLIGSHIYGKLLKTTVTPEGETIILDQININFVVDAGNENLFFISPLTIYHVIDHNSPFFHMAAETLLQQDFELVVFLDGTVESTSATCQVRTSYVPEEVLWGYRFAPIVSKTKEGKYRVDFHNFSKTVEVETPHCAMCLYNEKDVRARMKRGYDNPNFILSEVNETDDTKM
Regarding `COc1cccc(-n2c(=S)sc3c(=O)n(-c4ccccc4OC)c(SCC4OCCO4)nc32)c1`, the B-score was 0.408.

Take `N#Cc1c(-c2ccc(Cl)cc2)c2c([nH]c1=S)CCCC2`: the B-score was -0.344.

On to `NC(=O)c1ccccc1N(Cc1ccccc1)S(=O)(=O)c1ccccc1`, for which the B-score was 3.2 (active).

For `CCO/C=C1\C(=O)N(c2ccc(OCC)cc2)C(=O)c2ccccc21`, the B-score was -0.0391.

As for `Cc1cccn2c(=O)c3cc(C#N)c(=O)n(CCCN4CCOCC4)c3nc12`, the B-score is 0.896.

Consider `COC(=O)CNC(=O)c1ccccc1F`, for which the B-score was 0.963.

Consider `CCOC(=O)Cc1csc(NC(=O)CSc2nc(C)cc(=O)[nH]2)n1`, for which the B-score is -0.406.

Take `O=C(Nc1ccc(N2C(=O)c3cccc4cccc(c34)C2=O)cc1)c1ccc(N2CCCCC2)c([N+](=O)[O-])c1`: the B-score is -0.618.

As for `COc1cccc(-c2ccc(SCC(=O)N3CCN(c4ccccc4)CC3)nn2)c1`, the B-score is 0.576.

Consider `CN(C)c1ccc(/C=C/C(=O)c2ccc(C(C)(C)C)cc2)cc1[N+](=O)[O-]`, for which the B-score was -0.617.

On to `COc1ccccc1CC(NC(C)=O)C(=O)NC1CCN(C(=O)Nc2ccccc2Cl)CC1` (configuration not stated), for which the B-score is -0.0342.

For `Cc1ccc(-n2c(O)c(C=Nc3ccc(S(=O)(=O)Nc4ncccn4)cc3)c3ccccc3c2=O)cc1C`, the B-score is 0.113.

As for `Cc1ccccc1CCN(CC(=O)NC1CCCCC1)C(=O)c1csnn1`, the B-score was -3.14 (active).

For the molecule `C=CCc1ccc(OCC(O)CN2CCN(Cc3ccccc3)CC2)c(OC)c1` (configuration not stated), the B-score was -1.83.

For the molecule `Cn1c(CC(=O)Nc2ccccc2)nnc1SCC(=O)c1ccccc1`, the B-score was 0.607.

For `COc1cccc(NCCC(=O)c2cccc([N+](=O)[O-])c2)c1`, the B-score was 1.54.

Turning to `CSc1nc2nc3c(c(=O)n2[nH]1)CCC3`, the B-score is 1.45 (active).

Regarding `COc1ccc(CC2(CO)CCN(Cc3cnn(C)c3)CC2)cc1`, the B-score was 0.221.

Take `COC(=O)Cc1nc2ccccc2[nH]1`: the B-score was -0.0215.

Turning to `CCOc1ncccc1C(=O)OCC(=O)NC1CC1`, the B-score is 0.144.

Regarding `Cc1cc2cc(CN(Cc3cccs3)Cc3nnnn3CC3CCCO3)c(=O)[nH]c2cc1C` (configuration not stated), the B-score was -5.43 (active).

As for `Oc1ccccc1/C=N/n1c(-c2cccs2)n[nH]c1=S`, the B-score was 0.503.

As for `CN1/C(=C\C(=O)c2cccnc2Cl)C(C)(C)c2ccccc21`, the B-score is 0.168.

Regarding `O=C(Nc1ccccc1)N1CCN(Cc2ccccc2)CC1`, the B-score is -0.796.

`O=C(CN1CCCCC1)Nc1ccccc1Cl`: the B-score is 1.02.

Turning to `Cc1cc(NS(=O)(=O)c2ccc(NC(=O)c3cccc(OC(F)F)c3)cc2)nc(C)n1`, the B-score was 0.878.

With `COCCNC(=O)CCCn1c(=O)c2ccccc2n(Cc2cccc([N+](=O)[O-])c2)c1=O`, the B-score is -1.13.

For `CCOC(=O)C(NC(C)=O)C(=O)Nc1ccc(OC)cc1` (configuration not stated), the B-score was 2.1.

As for `COc1ccc(CCNC(=O)COC(=O)Cc2cc(OC)c(OC)c(OC)c2)cc1`, the B-score is 0.986.

Turning to `CCOc1ccccc1C1C(C(=O)OC)=CN(C)C=C1C(=O)OC`, the B-score was -3.43 (active).

Turning to `O=C(NC(=S)Nc1ccc(S(=O)(=O)N2CCOCC2)cc1)c1ccccc1[N+](=O)[O-]`, the B-score is -0.648.

Consider `Cn1cnc(S(=O)(=O)Nc2ccc3c(c2)OCCO3)c1`, for which the B-score is 1.18.

Regarding `COc1cc(NC(=S)NCc2ccc(S(N)(=O)=O)cc2)cc(OC)c1`, the B-score was 2.23.

`COc1ccc(C(CCNCc2ccccc2F)c2ccc(F)cc2)cc1` (configuration not stated): the B-score is -2.56 (active).

As to `CN(C)CCCN(Cc1cc2cc3c(cc2[nH]c1=O)OCCO3)C(=O)NC1CCCCC1`, the B-score was 0.033.

On to `CCOC(=O)c1c(NC(=O)CCl)sc(C(=O)N(CC)CC)c1C`, for which the B-score is 1.96 (active).

With `Nc1ccccc1SC(C[N+](=O)[O-])c1ccccc1` (configuration not stated), the B-score is -8.64 (active).

For `O=C(N/N=C/c1ccccn1)c1ccc(S(=O)(=O)N2CCCCCC2)cc1`, the B-score is 1.67.

In the case of `COc1ccc(N2CCN(C(=O)C3CCN(S(=O)(=O)c4ccc(C)cc4)CC3)CC2)cc1`, the B-score is 0.00237.

As to `Cc1csc(NC(=O)CSc2ccc(-c3ccc(F)cc3)nn2)n1`, the B-score is -0.896.

In the case of `COc1ccc(C(=O)NC2CCN(C(=S)Nc3ccccc3)CC2)cc1`, the B-score is 0.59.

For `CCCCCCCCCCOC(=O)C[N+](C)(C)CC1CCCCC1O` (configuration not stated), the B-score was -1.79 (active).

For the molecule `COc1ccccc1NC(=O)C[n+]1ccccc1`, the B-score was -0.558.

Turning to `O=C1C2C3C=CC(C3)C2C(=O)N1c1ccc(-c2nc3ccccc3c(=O)o2)cc1` (configuration not stated), the B-score is -0.106.

Turning to `COc1ccc(CCNC(=O)CC2SC(=Nc3cc(C)cc(C)c3)NC2=O)cc1OC` (configuration not stated), the B-score is -0.14.

Consider `CNC(=O)/C(C#N)=C/c1c(F)cccc1Cl`, for which the B-score was -5.65 (active).

`CCOC(=O)C1=C(C)N=c2s/c(=C\C(=O)OC)c(=O)n2C1c1ccc(OC)cc1` (configuration not stated): the B-score is -6.39 (active).

Turning to `Cc1cc([N+](=O)[O-])nn1CCCC(=O)Nc1cccnc1Cl`, the B-score was 0.471.

Turning to `O=C1CN(C(=O)COC(=O)c2cnc(Cl)c(Cl)c2)c2ccccc2N1`, the B-score was -0.857.

As to `CCN(CC(=O)NCc1cccs1)S(=O)(=O)c1ccc(NC(C)=O)cc1`, the B-score was -0.12.

Consider `O=C(O)CC(SCC(=O)Nc1ccc(Br)cc1)C(=O)O` (configuration not stated), for which the B-score was -0.193.

Consider `CCn1cc(CN2CCCC(CNS(=O)(=O)Cc3ccccc3)C2)cn1` (configuration not stated), for which the B-score is -1.12.

For `Cc1nc2ccccc2cc1C(=O)N/N=C/c1ccc([N+](=O)[O-])cc1`, the B-score is -0.145.

For the molecule `CC(Oc1ccc2ccccc2c1)C(=O)NNC(=S)NC(=O)c1ccco1` (configuration not stated), the B-score was 2.32.

With `CC(=O)Nc1ccc(NC(=O)CSc2nnc(COc3ccccc3C)n2CC2CCCO2)cc1` (configuration not stated), the B-score is -0.134.

On to `NC(=O)C1CCN(C(=O)COc2cccc3cccnc23)CC1`, for which the B-score was 0.124.

Take `Cc1ccc(S(=O)(=O)Nc2nc(N)n(-c3ccccc3)n2)cc1`: the B-score was 0.00772.

As to `N/C(=N\OC(=O)CCc1ccccc1)c1cccnc1`, the B-score is 0.92.

As for `O=C1[C@@H]2C(c3cccnc3)=NO[C@@H]2C(=O)N1c1ccc(Cl)cc1Cl`, the B-score is 0.0407.

For `Cc1cccc2cc(C#N)c(N3CCCC3)nc12`, the B-score was -0.0822.

As to `Cc1cccc(-n2c(SCC(=O)Nc3cccc(S(=O)(=O)NC4=NCCCCC4)c3)nc3ccccc3c2=O)c1C`, the B-score was -5.4 (active).

Consider `CN(C)S(=O)(=O)c1cccc(NC(=O)COC(=O)/C=C/c2cccs2)c1`, for which the B-score was 0.12.

For the molecule `CCOC(=O)Cc1csc(NC(=O)Nc2ccccc2)n1`, the B-score is 0.0709.

Regarding `CCC1(C)Cc2c(sc3[nH]c(=S)n(Cc4ccccc4)c(=O)c23)CO1` (configuration not stated), the B-score was 5.27 (active).

On to `O=C(CSc1nc2ccccc2o1)N/N=C/c1ccccc1C(=O)O`, for which the B-score was 0.754.

For `CN(CC(=O)Nc1ccc(N2CCOCC2)cc1)CC(=O)Nc1ccccc1[N+](=O)[O-]`, the B-score was -0.00205.

For the molecule `O=c1c2cc3c(=O)n(CC4CCCO4)c(=O)c3cc2c(=O)n1CC1CCCO1` (configuration not stated), the B-score was 1.28.

Take `Cc1ccc(/C=C(\C#N)C(=O)Nc2cccc3ncccc23)o1`: the B-score was -0.963.

`C=CCOC(=O)C1=C(C)N=C2SCCC(=O)N2C1/C=C/c1ccccc1OC` (configuration not stated): the B-score is -2.24.

As to `CCCCOCCCNC(=O)c1ccccc1OCC`, the B-score is -0.181.

Consider `COc1ccc(NC(=O)C(C)SCc2ccccc2)cc1` (configuration not stated), for which the B-score was 0.339.

Turning to `COc1cc2c(cc1OC)C(/C=C/c1ccco1)=NCC2`, the B-score was -7.44 (active).

Regarding `O=c1c2c(nc3cc(-c4cccc(Cl)c4)[nH]n13)CCCC2`, the B-score was -0.277.

In the case of `CN(C)C(=O)c1cccn(Cc2cccc(C(F)(F)F)c2)c1=O`, the B-score is 0.481.

With `COc1ccccc1Cn1c(C)nnc1-c1cnn(C)c1N`, the B-score is 0.26.

As to `O=C(Nc1nc2ccc([N+](=O)[O-])cc2s1)c1ccc(S(=O)(=O)N2CCCc3ccccc32)cc1`, the B-score is -2.44.

In the case of `OCC1(Cc2ccccc2)CCN(Cc2cc3ccccc3o2)CC1`, the B-score is -2.42.

Consider `Cc1[nH]n(-c2cccc(Cl)c2)c(=O)c1/C=N/n1c(C)nc2ccccc2c1=O`, for which the B-score is 0.302.

For `Cc1ccc(N2C(=O)C3CC3C2=O)cc1` (configuration not stated), the B-score is 1.41 (active).

On to `Cc1nc2ccccc2nc(=O)c1NNc1ccc([N+](=O)[O-])cc1`, for which the B-score was 3.6 (active).

Consider `COC(=O)CNc1nc(Cl)nc(N2CCC(C)CC2)n1`, for which the B-score is -0.416.

Consider `Cc1ccc(N2C(=O)CC(Nc3cccc4ccccc34)C2=O)cc1` (configuration not stated), for which the B-score is -0.14.

As for `Cc1ccc(C(=O)N/C(=C\c2ccco2)C(=O)N2CCSCC2)cc1C`, the B-score is 1.44.

For `O=c1[nH]c(-c2ccccc2)c(-c2ccccc2)[nH]1`, the B-score is -0.0963.

In the case of `COc1ccccc1C(=O)N1CC2(C)CC1CC(C)(C)C2` (configuration not stated), the B-score was -0.0792.

`COc1ccc(/C=N/NC(=O)C(C)N(c2ccc(OC)cc2)S(C)(=O)=O)cc1` (configuration not stated): the B-score is -0.0127.

Regarding `Cc1cccc(NC(=O)c2ccc3nsnc3c2)c1C`, the B-score was 0.488.

For `CCN(CC)C(=O)CN(c1cccc([N+](=O)[O-])c1)S(=O)(=O)c1ccccc1`, the B-score was 0.165.

In the case of `NC(=O)C1(C(N)=O)OC1c1ccc(Cl)cc1Cl` (configuration not stated), the B-score was 0.219.

Take `CC(=O)c1cccc(CN2CCC(CO)(Cc3ccccc3)CC2)c1`: the B-score was -0.319.

For `O=C1Nc2ccc(Br)cc2/C1=N/N=C/C1=C(N2CCOCC2)C(=C\c2ccccc2)/CC1`, the B-score was 1.2.

On to `CC(C)(C)NC(=O)NC(=O)COC(=O)Cc1c(F)cccc1Cl`, for which the B-score was -0.0671.

Turning to `CC(=O)Nc1cccc(OCC(=O)/C=C2\N(C)c3ccccc3C2(C)C)c1`, the B-score was -3.01 (active).

With `O=C(c1ccc2c(c1)C(=O)N(c1ccc(Cl)cc1)C2=O)N1CCN(c2ccccn2)CC1`, the B-score is 0.202.

On to `CC(CC(=O)Nc1ccccc1)n1ccnc1` (configuration not stated), for which the B-score is -0.543.

`O=C(Nc1ccccc1Cl)/C(Cl)=C(\Cl)S(=O)c1ccccc1` (configuration not stated): the B-score was -4.2 (active).

Consider `c1ccc2c(c1)CSc1sccc1C2=C1CCNCC1`, for which the B-score was -2.98 (active).
